Screening results: PubChem, The Scripps Research Institute Molecular Screening Center
GSTO1 inh – inhibitors of recombinant GSTO1, primary screen, counter-screen for RBBP9 inhibitor project, biochemical, fluorescence polarization | Glutathione S-transferase omega-1 (Homo sapiens), P78417 | activity-based probe fluorescence polarization | inhibition, % at 5.96 µM | hit rate 1.1% among 300,000 | AID 1974, 2009;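 active = inhibition above the campaign mean inhibition plus 3 SD, cut at about 35% in these data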;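 also: 0% = GSTO1-1 with DMSO and 100% = wells lacking GSTO1-1 enzyme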
PAD4 FP inh – human PAD4 inhibitors, primary screen, biochemical, fluorescence polarization, 1536-well format. recombinant PAD4, RCA probe fluorescence polarization. hit rate 0.41% among 330,000. inhibition, % at 6.36 µM. AID 485272, 2010;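 active = percent inhibition above a cutoff equal to the mean of all tested compounds plus 3 SD, cut at about 15% in these data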;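 also: 0% = PAD4 with RCA probe and DMSO and 100% = probe without PAD4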
LYPLA1 counter – LYPLA1 inhibitors, primary screen, counter-screen for PME1 inhibitor project, biochemical, fluorescence polarization, FP-Rh probe ABPP; Acyl-protein thioesterase 1 (Homo sapiens), O75608; recombinant LYPLA1; inhibition, % at 5.9 µM; hit rate 0.16% among 320,000; AID 2174, 2009;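 active = inhibition above the mean of all tested compounds plus 3 SD, set per campaign, cut at about 14% in these data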;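 also: inhibitors block serine hydrolase probe labeling of LYPLA1 so polarization falls; 0% = enzyme with DMSO and 100% = wells lacking LYPLA1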
Fam108B counter – mouse Fam108B serine hydrolase inhibitors, primary screen, counter-screen for RBBP9 inhibitor project, biochemical, fluorescence polarization. recombinant Fam108B, FP-Rh probe fluorescence polarization. inhibition, % at 9.51 µM. hit rate 0.33% among 300,000;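 active = inhibition above the screen mean inhibition plus 3 SD, computed separately per campaign, cut at about 18% in these data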;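 also: inhibitors lower polarization as less probe binds the enzyme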
PME-1 primary – PME-1 inhibitors via competitive probe labeling, primary screen, biochemical, fluorescence polarization, FP-Rh probe, HTS; Protein phosphatase methylesterase 1 (Homo sapiens), Q9Y570; recombinant PME-1; inhibition, % at 5.9 µM; hit rate 0.53% among 320,000; AID 2130, 2009;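 active = inhibition above the campaign mean of all compounds plus 3 SD, cut at about 26% in these data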;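 also: competitive labeling of PME-1 active site by serine hydrolase directed probe; 0% = PME-1 with DMSO and 100% = wells lacking PME-1 enzyme; inhibitors block probe labeling so polarization falls and inhibition rises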
LYPLA2 inh – LYPLA2 inhibitors, primary screen, counter-screen for PME1 inhibitor project, biochemical, fluorescence polarization, FP-Rh probe ABPP | recombinant LYPLA2 | Acyl-protein thioesterase 2 (Homo sapiens), O95372 | hit rate 0.38% among 320,000 | inhibition, % at 5.9 µM;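 active = inhibition above the screen-wide mean plus 3 SD, limit set per campaign, cut at about 26% in these data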;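 also: 0% = LYPLA2 with DMSO and 100% = wells lacking LYPLA2 enzyme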
GSTO1 confirm – GSTO1 inhibitor hit confirmation, counter-screen for RBBP9 inhibitor project, biochemical, fluorescence polarization, triplicate; shares compounds with GSTO1 inh; recombinant GSTO1, probe fluorescence polarization; inhibition, % at 5.96 µM; hit rate 54% among 2,400; AID 2176, 2009;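 active = inhibition above the primary screen's cutoff, its mean inhibition plus 3 SD, cut at about 35% in these data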;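 also: loss of polarization as inhibitors block binding of rhodamine sulfonate ester activity probe; 0% = GSTO1 with DMSO and 100% = wells lacking GSTO1 enzyme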
GSTO1 ABPP inh – inhibitors of purified human GSTO1, late-stage follow-up, biochemical, gel ABPP, SE-Rh probe, percent inhibition | recombinant GSTO1, gel ABPP SE-Rh probe fluorescence | hit rate 30% among 130 | inhibition, % at 1 µM | shares compounds with GSTO1 inh;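 active = inhibition of the enzyme GSTO1 above about 75%, limit read from the data; inactive = inhibition below that limit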
* hit, by the source's call; · = not tested or not shown. Most compounds without a hit are left out; they make up all but 1.8% or so of the library.

SMILES	GSTO1 inh	PAD4 FP inh	LYPLA1 counter	Fam108B counter	PME-1 primary	LYPLA2 inh	GSTO1 confirm	others
Cc1cc[n+](-c2nc3ccccc3nc2C(=C=[N-])C#N)cc1	47*	-27	-3	10	12	-4	35
O=CN/C=C/c1cc(O)ccc1O	72*	2	0	-2	3	5	7
CCOC(=O)N1CCC(N2C(=O)c3ccccc3C2Nc2cc(C(=O)OC)cc(C(=O)OC)c2)CC1 (stereo not given)	59*	-1	1	-2	21	3	-1
COc1ccc(CNC(=O)Cn2c(=O)n(CC(=O)N3CCCCC3)c(=O)c3sccc32)cc1	11	-4	-3	2	-3	11	·
O=[N+]([O-])c1ccc(Sc2ccccn2)nc1	7	-4	3	0	1	3	·
CCCCC(=O)N/N=C/c1ccc(-c2ccc([N+](=O)[O-])cc2)o1	-5	2	4	0	4	3	·
O=C(O)CN1C(=O)/C(=C\c2cccc(OCc3ccccc3)c2)SC1=S	40*	1	1	4	2	6	30
CCN(c1ccccc1)S(=O)(=O)c1cc(NC(=O)CSc2n[nH]c(=O)[nH]c2=O)ccc1Cl	52*	2	-2	13	-6	-5	67*
COc1ccc(N2CCN(CC(=O)c3ccccc3)CC2)cc1	0	0	2	2	5	1	·
Oc1ccc(/C=N/N2CCCCC2)cc1O	40*	3	-4	1	-4	-4	8
CCN(CC(=O)NCc1ccc(Cl)cc1)C(=O)CSCC(=O)Nc1cccc(C)c1	44*	-3	5	-2	1	5	8
O=C1COc2ccc(C(=O)NCc3ccc4c(c3)OCO4)cc2N1	43*	0	0	1	4	-1	32
Cc1cccc(NC(=O)CSc2nnc(-c3ccco3)c(-c3ccco3)n2)c1C	42*	-8	-5	9	0	2	16
O=C(COC(=O)c1ccccn1)Nc1nccs1	-2	-4	1	-2	1	1	·
O=C(CCl)N(CCc1ccccc1)CCc1ccccc1	79*	9	-1	1	-1	-5	96*	GSTO1 ABPP inh=82*
COc1ccc(C2(C)NC(=O)N(CC(=O)NCCC3=CCCCC3)C2=O)cc1OC (stereo not given)	39*	-4	-5	3	-6	-6	22
CN(Cc1nc(-c2cccnc2)no1)S(=O)(=O)c1ccc2ccccc2c1	4	-1	1	-3	6	24	·
Nc1ccccc1SSc1ccccc1N	-15	8	1	10	-3	9	·
O=C(N/N=C/c1ccc(O)c(O)c1)c1cccc(S(=O)(=O)N2CCCC2)c1	67*	6	-1	4	-8	-4	4
Oc1cccc(O)c1O	62*	-3	1	-9	0	4	7
Cn1nc(C(=O)NCC2CCCO2)c2ccccc2c1=O (stereo not given)	75*	2	-1	2	1	1	4
